Test results from PubChem BioAssay AID1159580 (chemical genetic matrix, 2015).
Out of some 5,500 compounds screened, about 2,000 (36%) were called active. Another 18% or so got no clear call; they are omitted. Rule as the data show it: active = normalized growth mostly below about 0.91 (no sharp cut-off); inconclusive = no clear call, values can overlap the other calls; inactive = mostly above about 0.92. Some of the results follow.

Test: chemical genetic growth profiling, strain panel (AID 1159580);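 also: tested at 20 µM; growth read once vehicle control cultures reached saturation at 30 °C; 1 = growth at the plate median or of vehicle wells; lower values mean less growth of the strain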
Details: S. cerevisiae deletion strains, growth OD

Measured: normalized growth

C=C1C2CC[C@H]3[C@]4(C)C[C@H](OC5OC(CO)C(OS(=O)(=O)O)C(OS(=O)(=O)O)C5OC(=O)CC(C)C)C[C@@H](C(=O)O)[C@H]4CC[C@]3(C2)[C@H]1O (some centres undefined)
inactive: locus YAL013W, strain DEP1, active compounds read low 1.01 | locus YAL021C, strain ccr4, active compounds read low 0.974 | locus YAL026C, strain drs2, active compounds read low 1.01 | locus YAL030W, strain snc1, active compounds read low 1.01 | locus YBL061C, strain skt5, active compounds read low 1.01 | locus YBR009C, strain hhf1, active compounds read low 1.02 | locus YBR021W, strain FUR4, active compounds read low 1.02 | locus YBR023C, strain chs3, active compounds read low 1.01 | locus YBR171W, strain sec66, active compounds read low 1.01 | locus YBR229C, strain ROT2, active compounds read low 1.01 | locus YBR231C, strain swc5, active compounds read low 1.02 | locus YBR279W, strain paf1, active compounds read low 1.01 | locus YCL011C, strain gbp2, active compounds read low 1.01 | locus YCL016C, strain dcc1, active compounds read low 1 | locus YCL029C, strain bik1, active compounds read low 0.983 | locus YCL061C, strain MRC1, active compounds read low 1.01 | locus YCL069W, strain vba3, active compounds read low 1.02 | locus YCR088W, strain abp1, active compounds read low 1.01 | locus YDL005C, strain med2, active compounds read low 1 | locus YDL035C, strain GPR1, active compounds read low 1.01 | locus YDL040C, strain nat1, active compounds read low 1 | locus YDL074C, strain BRE1, active compounds read low 1.04 | locus YDL101C, strain DUN1, active compounds read low 1.02 | locus YDL134C, strain PPH21, active compounds read low 1.01 | locus YDL185W, strain tfp1, active compounds read low 0.986 | locus YDL192W, strain arf1, active compounds read low 0.986 | locus YDR001C, strain nth1, active compounds read low 1.01 | locus YDR069C, strain doa4, active compounds read low 1.02 | locus YDR101C, strain arx1, active compounds read low 0.979 | locus YDR137W, strain rgp1, active compounds read low 1.01 | locus YDR150W, strain NUM1, active compounds read low 1.01 | locus YDR159W, strain sac3, active compounds read low 1.01 | locus YDR162C, strain NBP2, active compounds read low 1.04 | locus YDR195W, strain ref2 0.999 | locus YDR297W, strain sur2, active compounds read low 1.01 | locus YDR318W, strain mcm21, active compounds read low 0.978 | locus YDR334W, strain swr1, active compounds read low 1.01 | locus YDR335W, strain msn5, active compounds read low 1.01 | locus YDR388W, active compounds read low 0.988 | locus YDR392W, strain spt3, active compounds read low 0.942 | locus YDR502C, strain sam2, active compounds read low 0.994 | locus YEL003W, strain gim4, active compounds read low 1.01 | locus YEL037C, strain rad23, active compounds read low 1.01 | locus YEL061C, strain CIN8 (second series), active compounds read low 1 | locus YEL061C, strain CIN8, active compounds read low 1 | locus YER015W, strain faa2, active compounds read low 1.01 | locus YER016W, strain bim1, active compounds read low 1.01 | locus YER110C, active compounds read low 0.975 | locus YER111C, strain swi4, active compounds read low 1.01 | locus YER155C, strain BEM2 (second series), active compounds read low 1.02 | locus YER155C, strain BEM2, active compounds read low 1.02 | locus YER167W, strain BCK2, active compounds read low 1 | locus YFR010W, strain ubp6, active compounds read low 1.01 | locus YGL078C, strain dbp3, active compounds read low 0.978 | locus YGL086W, strain mad1, active compounds read low 0.972 | locus YGL167C, strain pmr1, active compounds read low 1.01 | locus YGL173C, strain kem1, active compounds read low 1.01 | locus YGL227W, strain vid30, active compounds read low 1.01 | locus YGL240W, strain doc1, active compounds read low 1.03 | locus YGL248W, strain PDE1, active compounds read low 1.01 | locus YGL253W, strain hxk2, active compounds read low 1.01 | locus YGR078C, strain PAC10, active compounds read low 1.03 | locus YGR135W, strain pre9, active compounds read low 0.987 | locus YGR229C, strain SMI1, active compounds read low 1.02 | locus YGR252W, strain gcn5, active compounds read low 1.02 | locus YHR013C, strain ard1, active compounds read low 0.999 | locus YHR027C, strain rpn1, active compounds read low 1.01 | locus YHR030C, strain SLT2, active compounds read low 1 | locus YHR079C, strain IRE1 (second series), active compounds read low 0.987 | locus YHR094C, strain hxt1, active compounds read low 0.988 | locus YHR129C, strain ARP1, active compounds read low 1.01 | locus YHR142W, strain chs7, active compounds read low 0.985 | locus YHR200W, strain rpn10, active compounds read low 0.996 | locus YIL066C, strain RNR3, active compounds read low 1.02 | locus YIL073C, strain SPO22, active compounds read low 0.966 | locus YIL125W, strain kgd1, active compounds read low 0.97 | locus YIR030C, strain dcg1, active compounds read low 0.99 | locus YJL092W, strain hpr5, active compounds read low 1.01 | locus YJL095W, strain BCK1 (second series), active compounds read low 1.01 | locus YJL095W, strain BCK1, active compounds read low 1.02 | locus YJL115W, strain asf1, active compounds read low 1.01 | locus YJL129C, strain trk1, active compounds read low 1.01 | locus YJL134W, strain LCB3, active compounds read low 1.01 | locus YJL154C, strain vps35, active compounds read low 1.01 | locus YJL164C, strain tpk1, active compounds read low 1 | locus YJL166W, strain qcr8, active compounds read low 1 | locus YJL168C, strain set2, active compounds read low 0.985 | locus YJL187C, strain SWE1 (second series), active compounds read low 1.02 | locus YJL187C, strain SWE1, active compounds read low 1.02
